PubChem BioAssay (NCI)
Where “and” joins values, the source holds several entries; their conditions need not be identical. Equal entries are not always repeated. About 83,000 compounds went through this panel and 20% of them were active in at least one assay; those are over-represented in the sample as a whole.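 Percent growth is the endpoint: 0 to 100 indicates growth inhibition (40 means 60% inhibition), 0 means no net growth, and negative values indicate cell death.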 Unmarked numbers belong to inactive results. Calls of active or inactive are those of the source. The calls were made as follows: active = growth percent below 10; inactive = the rest.

tested on: MDA-MB-468 breast; experiment: NCI-60 one-dose screen, 48 h (100 = growth as untreated, 0 = no growth, -100 = all killed); conditions: 10 µM unless noted

With `COc1ccc(-c2cc(-c3ccc(Nc4ccnc5cc(Cl)ccc45)cc3)nc(N3CCOCC3)n2)cc1` as the molecule, how does the growth read?
Its growth is 42.1%.

For `COc1ccc2c(c1)c(-c1nc(-c3cn(C)c4ncccc34)cs1)cn2CCO`, which growth is on record?
Its growth is -16.8% (active).

`COCCOCCCl` was tested. Which growth did it give?
Its growth is 102%.

`COc1ccc(N2C(=O)CC(c3cc(OC)c(OC)c(OC)c3)C3C2=NC(=O)N3C)cc1` (stereo not given) was tested. Which growth did it give?
The growth was 98.9%.

For `Cc1cc2nc3c4ccccc4n(CCN(C)C)c3nc2cc1C`, which growth is on record?
Its growth is -12.1% (active).

`COc1c(N2CC3CCCNC3C2)c(F)cc2c(=O)c(C(=O)N/N=C/c3c[nH]c4ccccc34)cn(C3CC3)c12` (stereo not given) was tested. Which growth did it give?
Its growth is 100%.

Which growth does the source give for `CCOC(=N)c1ccc(C(=N)OCC)cc1` here?
The growth was 106%.

With `COc1cnc2c(c1)C(=O)c1c-2n(CCCNCCN2CCOCC2)c(=O)c2cc([N+](=O)[O-])ccc12` as the molecule, how does the growth read?
The growth was -27% (active).

How did the growth turn out when `CCCN1CCN(c2ccc3nc(-c4ccc5nc(-c6cc(OC)ccc6OC)[nH]c5c4)[nH]c3c2)CC1` was run?
Its growth is 114%.

How did the growth turn out when `COc1ccc(C(=O)N2NC(=O)/C(=C/c3cn(-c4ccccc4)nc3-c3ccccc3)N=C2c2ccccc2)cc1` was run?
Its growth is 95.7%.

`CCOc1ccc(/C=N/N=C(N)N)cc1OCC` was tested. Which growth did it give?
The growth was 98.3%.

Which growth does the source give for `O=C(N/N=C/c1ccccc1)N/N=C/c1ccccc1` here?
The growth was 108% and 96.4%.

Which growth does the source give for `CCN1C(=O)C2(Nc3ccccc3S2)c2cc(C)ccc21` (stereo not given) here?
Its growth is 98.6%.

`CNC(=O)c1cc(Oc2cccc3nc(Nc4ccc(F)c(Cl)c4)ccc23)ccn1` was tested. Which growth did it give?
The growth was 6.51% (active).

With `COc1ccc2c(c1)C(CC(=O)NN)CCC2` (stereo not given) as the molecule, how does the growth read?
Its growth is 102%.

How did the growth turn out when `O=C(Nc1ccc(N=Nc2ccccc2)cc1)c1cccc2ccccc12` was run?
Its growth is 41.9%.

With `Nc1cccc(S(=O)(=O)c2cccc(N)c2)c1` as the molecule, how does the growth read?
The growth was 119%.

`CC(C)(C)c1ccc(S(=O)(=O)Oc2ccc(-c3sc4cc(OS(=O)(=O)c5ccc(C(C)(C)C)cc5)ccc4c3C(=O)c3ccc(OCCN4CCCCC4)cc3)cc2)cc1` was tested. Which growth did it give?
The growth was 90%.

How did the growth turn out when `CCCCC1=C(P(=O)(O)O)N[C@H](C(=O)O)CS1` was run?
The growth was 89.1%.

Which growth does the source give for `O=C1Nc2ccc(F)cc2/C1=N/c1nnc(Sc2ccccc2)s1` here?
The growth was -0.912% (active).

`CSc1ncc(C)c(Nc2ccc(Cl)cc2)n1` was tested. Which growth did it give?
The growth was 129%.

For `Cc1ccc(S(=O)(=O)c2nc(-c3ccccc3)oc2Sc2nc3ccccc3s2)cc1`, which growth is on record?
Its growth is 52.1%.

For `Cc1ccc(NC(=O)NC2CCCCC2)cc1`, which growth is on record?
Its growth is 93.5%.

How did the growth turn out when `C#COc1cccc(Nc2ncnc3cc(NC(=O)[C@H](C)Cl)ccc23)c1` was run?
Its growth is -11.4% [6.25 µM] (active).

Which growth does the source give for `COc1ccc(/C=C/C(=O)c2ccc(NC(=O)CSc3nnc(-c4ccc(OC)cc4)n3-c3ccccc3)cc2)cc1` here?
Its growth is 106%.

`CCn1c(O)c(/C=N/NC(=O)C(C)c2ccc(CC(C)C)cc2)sc1=S` (stereo not given) was tested. Which growth did it give?
Its growth is 6.34% (active).

How did the growth turn out when `Cn1cc(-c2nnc(-c3cn(C)c4ncccc34)o2)c2ccccc21` was run?
Its growth is -11.4% (active).

Which growth does the source give for `O=c1oc2ccccc2c(Cl)c1Cl` here?
Its growth is 4.65% (active).

Which growth does the source give for `CCCCn1cnc(-c2cc(-c3ccccc3)cc(C(F)(F)F)c2)n1` here?
The growth was 99%.

Which growth does the source give for `N/C(=N\OC(=O)CSc1nc2ccccc2s1)c1ccc(Cl)cc1` here?
Its growth is 100%.

`CC(=O)NCCN` was tested. Which growth did it give?
The growth was 105%.

Which growth does the source give for `COc1cccc(-c2nc3sccn3c2/C=C/C(=O)c2ccc(C(F)(F)F)cc2)c1` here?
The growth was 75.6%.

`CCCCCCCCCCSC(=N)N` was tested. Which growth did it give?
Its growth is -83.1% (active).

Which growth does the source give for `COC1=CC(c2ccc[nH]2)=N/C1=C\c1[nH]c(C)c(C(=O)CCCCC(=O)NCc2ccccc2)c1C` here?
Its growth is 4.21% (active).

`COc1ccc(Cn2nc3c(c2-c2cc(OC)c(OC)c(OC)c2)-c2oncc2CC3)cc1` was tested. Which growth did it give?
Its growth is 27.8%.

`COc1ccc(NC(=O)Nc2ccc(Nc3nc(C)cc(Nc4ccc(C)cc4)n3)cc2)cc1` was tested. Which growth did it give?
Its growth is -68.9% (active).

How did the growth turn out when `NC(CCl)=NCCC[C@H](N)C(=O)O` was run?
Its growth is 91.8%.

With `CCN1/C(=C\c2cc[n+](CC)c3ccccc23)C=Cc2ccccc21` as the molecule, how does the growth read?
The growth was -9.93% (active).

With `O=C(CCCCCCCCC(=O)N/N=C\c1cc(Cl)ccc1O)N/N=C\c1cc(Cl)ccc1O` as the molecule, how does the growth read?
The growth was -16% (active).

For `CC1=C(C(=O)Nc2nc(-c3ccc(Cl)cc3)cs2)[C@H](c2ccc(O)cc2)NC(=O)N1`, which growth is on record?
The growth was 95%.
